Laboratory results as given in PubChem BioAssay.
Measured potencies and affinities stand elsewhere. Values without a mark were called inactive.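 Rule for the calls, unless noted: active = a fitted half-maximal concentration no higher than twice the top valid tested dose, with signal falling as cells die; inconclusive = flat curve between -70% and -30%, or poor fit; inactive = the rest, including signal rising instead of falling.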

assay: viability loss in HepG2 hepatoma cells – cell-based, cherry-picks, set 2, cytotoxicity control, dose response (AID 687002;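 active = a dose-response fit showing signal loss, with half-maximal concentration no higher than twice the top tested dose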); settings: ATP luminescence (CellTiter-Glo), 48 h; series mostly up to 26 µM; activity change, negative = cytotoxicity: at the top concentration

Point of comparison: COc1cccc(S(=O)(=O)N2C[C@@H](O)COC[C@@H]3O[C@H](CC(=O)N4CCN(C)CC4)CC[C@H]32)c1, “activity change, negative = cytotoxicity” value -5.57%. Against it:
- CO[C@@H]1CN(C)C(=O)c2cc(NC(=O)C3CC3)ccc2OC[C@H](C)N(C(=O)c2ccncc2)C[C@H]1C — higher, 11.5%
- CC(C)c1ccc(S(=O)(=O)N2CCN(CC(=O)Nc3ccc4c(c3)OCO4)CC2)cc1 — higher, 17.3%
- COc1ccc(S(=O)(=O)N[C@@H]2C=C[C@@H](CC(=O)N3CCC(Cc4ccccc4)CC3)O[C@H]2CO)cc1 — higher, -0.415%
- CO[C@@H]1CN(C)C(=O)c2ccc(NC(=O)Nc3ccccc3)cc2OC[C@H](C)N(C(C)=O)C[C@H]1C — higher, 0.276%
- CC(=O)NC[C@@H]1[C@@H](c2ccc(C3=CCCC3)cc2)[C@@H](CO)N1C(=O)NC(C)C — higher, 1.95%
- O=C(NC1CCCCC1)N[C@@H]1CC[C@@H](CCNS(=O)(=O)c2ccc(Cl)cc2)O[C@H]1CO — higher, 7.87%

assay: viability loss in HeLa cells – cell-based, ATP luminescence, cherry-pick samples, cytotoxicity control, dose response (AID 687004); settings: ATP luminescence (CellTiter-Glo), 48 h; series mostly up to 26 µM; activity change, negative = cytotoxicity: at the top concentration;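 note: 0% = neutral control median and -100% = staurosporine 10 µM control median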

Point of comparison: Cc1cccc(C)c1NC(=O)CN1CCN(C(=O)CNC(=O)c2ccc(N3CCCC3=O)cc2)CC1, “activity change, negative = cytotoxicity” value 0.39%. Against it:
- COc1ccccc1CNC(=O)COc1ccc2c(c1)CCC2 — lower, 0.236%
- COCC(=O)N1[C@H](C#N)[C@H](c2ccc(C#Cc3ccccc3F)cc2)[C@H]1CO — higher, 7.09%
- Cc1ccc(NC(=O)[C@H](C)NC(=O)C2CCN(C(=O)[C@@H](N)CC(C)C)CC2)cc1 — higher, 7.53%
- C[C@H](O)C#Cc1cnc2c(c1)C(=O)N([C@@H](C)CO)C[C@@H](C)[C@@H](CN(C)C(=O)Cc1ccncc1)O2 — higher, 3.58%
- CCC(=O)N1[C@@H]2c3cccc(=O)n3C[C@H]1[C@H](CO)[C@H]2C(=O)NCc1ccccc1 — lower, 0.309%
- Cc1cccc(C)c1NC(=O)C(C)N1CCCCC1 (configuration not stated) — lower, -1.54%
- C[C@H]1CN([C@@H](C)CO)C(=O)CCCn2nncc2CO[C@@H]1CN(C)Cc1cccc(C(F)(F)F)c1 — higher, 4.24%
- C[C@H](CO)N1C[C@H](C)[C@H](CN(C)C(=O)NC2CCCCC2)OCCCC[C@H](C)Oc2ccc(NC(=O)C3CCCCC3)cc2C1=O — higher, 7.99%
- COc1ccc(-c2cnc3c(c2)C(=O)N([C@H](C)CO)C[C@H](C)[C@H](CN(C)Cc2ccc(F)cc2)O3)cc1 — lower, -0.884%
- O=C([C@H]1[C@H](CO)[C@H]2Cn3c(cccc3=O)[C@H]2N1CCC(F)(F)F)N1CCCCC1 — higher, 0.404%
- C[C@H](CO)N1C[C@H](C)[C@H](CN(C)C(=O)Nc2cccc(F)c2)Oc2ncc(C#CCN(C)C)cc2C1=O — higher, 2.61%
- CN1[C@H](C(=O)N2CCc3ccccc3C2)[C@@H](CO)[C@@H]2Cn3c(ccc(-c4cccnc4)c3=O)[C@@H]21 — higher, 6.5%
- CC(=O)N1[C@@H](CO)[C@H](c2ccc(-c3ccccc3)cc2)[C@@H]1CNC(=O)C1CC1 — lower, -3.26%
- C[C@@H]1CCCCO[C@@H](CN(C)Cc2ccncc2)[C@@H](C)CN([C@H](C)CO)C(=O)c2cc(NC(=O)c3ccncc3)ccc2O1 — higher, 2.02%
- CC(=O)N1CCN(c2ccc(NC(=S)NC(=O)c3ccc(C)c([N+](=O)[O-])c3)cc2)CC1 — lower, -0.306%
- C[C@H](O)C#Cc1ccc([C@H]2[C@H](CO)N3CCCCN(CC4CCOCC4)C[C@@H]23)cc1 — higher, 0.766%
- C[C@@H]1CN([C@@H](C)CO)C(=O)c2cc(NS(=O)(=O)c3ccc(F)cc3)ccc2O[C@@H](C)CCCCO[C@@H]1CN(C)Cc1ccc2c(c1)OCO2 — lower, -0.387%
- C[C@H](CO)N1C[C@H](C)[C@@H](CN(C)C(=O)Nc2cccc3ccccc23)Oc2c(cccc2N(C)C)C1=O — higher, 16%
- CO[C@H]1CN(C)C(=O)c2cc(NC(=O)c3ccccc3F)ccc2OC[C@H](C)N(CC2CCOCC2)C[C@H]1C — higher, 21.7%
- CCCC#Cc1ccc2c(c1)O[C@@H](CN(C)C)[C@@H](C)CN([C@@H](C)CO)S2(=O)=O — higher, 10.2%
- C[C@H]1CCCCO[C@H](CN(C)S(=O)(=O)c2ccc(Cl)cc2)[C@@H](C)CN([C@@H](C)CO)C(=O)c2cc(NS(=O)(=O)c3cccs3)ccc2O1 — higher, 74.4%
- C[C@H](CO)N1C[C@H](C)[C@@H](CN(C)Cc2ccncc2)OCCCC[C@H](C)Oc2ccc(NC(=O)NC3CCCCC3)cc2C1=O — lower, -5.46%
- CCNC(=O)COc1cccc(C(=O)NCc2ccccc2)c1 — higher, 6.99%
- O=C(CSc1ncnc2c1cnn2-c1ccccc1)NC1CCS(=O)(=O)C1 (configuration not stated) — lower, -8.72%
- C[C@H]1CN([C@@H](C)CO)C(=O)Cc2cc(NC(=O)Nc3ccccc3)ccc2O[C@H]1CN(C)C(=O)Nc1ccc2c(c1)OCO2 — higher, 0.602%
- CC(C)NC(=O)NCC[C@@H]1CC[C@@H](NC(=O)CN(C)C)[C@@H](CO)O1 — higher, 4.82%
- CCC(C)(C(=O)NC1CCCC1)N(C(C)=O)c1ccc(C)cc1 (configuration not stated) — higher, 6.68%
- CC1(C(=O)Nc2ccc3ccccc3c2)CCC(=O)N1C1CC1 (configuration not stated) — higher, 5.35%
- Cc1noc(C)c1S(=O)(=O)Nc1ccc2c(c1)C(=O)N([C@H](C)CO)C[C@H](C)[C@H](CN(C)Cc1ccncc1)O2 — higher, 27.5%
- Cc1noc(C)c1NC(=O)Nc1cccc2c1O[C@@H](CN(C)S(=O)(=O)c1cn(C)cn1)[C@@H](C)CN([C@@H](C)CO)C2=O — higher, 15.3%
- CO[C@@H]1CN(C)C(=O)c2cc(NC(=O)C3CC3)ccc2OC[C@H](C)N(C(=O)c2ccncc2)C[C@H]1C — higher, 2.97%
- CC(C)c1ccc(S(=O)(=O)N2CCN(CC(=O)Nc3ccc4c(c3)OCO4)CC2)cc1 — higher, 1.6%
- COc1ccc(S(=O)(=O)N[C@@H]2C=C[C@@H](CC(=O)N3CCC(Cc4ccccc4)CC3)O[C@H]2CO)cc1 — higher, 11.2%
- COc1cccc(S(=O)(=O)N2C[C@@H](O)COC[C@@H]3O[C@H](CC(=O)N4CCN(C)CC4)CC[C@H]32)c1 — higher, 12.8%
- CO[C@@H]1CN(C)C(=O)c2ccc(NC(=O)Nc3ccccc3)cc2OC[C@H](C)N(C(C)=O)C[C@H]1C — higher, 4.58%
- CC(=O)NC[C@@H]1[C@@H](c2ccc(C3=CCCC3)cc2)[C@@H](CO)N1C(=O)NC(C)C — higher, 19.9%
- O=C(NC1CCCCC1)N[C@@H]1CC[C@@H](CCNS(=O)(=O)c2ccc(Cl)cc2)O[C@H]1CO — higher, 8.46%

Point of comparison: CC(C)NC(=O)Nc1ccc2c(c1)CC(=O)N([C@H](C)CO)C[C@@H](C)[C@H](CN(C)Cc1ccc3c(c1)OCO3)O2, “activity change, negative = cytotoxicity” value 0.449% [at 23.5 µM]. Against it:
- Cc1ccc(S(=O)(=O)N2C[C@@H](O)COC[C@H]3O[C@H](CC(=O)NCc4ccc5c(c4)OCO5)CC[C@@H]32)cc1 — lower, -1.48% [at 23.5 µM]
